Luciferase inh: Photinus pyralis luciferase inhibition. P08659. purified P. pyralis luciferase, luminescence, biochemical. Potency, µM (doses to about 115 µM), most hits filed as inhibitors. 76,000 tested, 2.5% active; also: nearly all actives have a fitted effect of over 65% in size
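Purified 10nM P. pyralis luciferase with 10uM D-luciferin and 10uM ATP in 50mM Tris acetate pH 7.5, 10mM Mg acetate, 0.01% Tween-20, 0.05% BSA. qHTS titration; luminescence read by CCD imager.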
HEK cytotox: HEK 293 cell cytotoxicity | HEK 293 viability, ATP luminescence (CellTiter-Glo), 48-72 h | Potency, µM (titrated, usually from 115 µM), for the others: top-dose activity change, negative = cytotoxicity, actives largely listed as inhibitors | 94,000 tested, 6.6% active | AID 1345083; also: nearly all actives have a fitted effect of over 60% in size
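Cytotoxicity was scored by loss of ATP-coupled luminescence (CellTiter-Glo) in HEK 293 cells. Compound treatment ran 48 or 72 hr at 37 degree Celsius, 5% CO2, 95% humidity.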
NPR1 antag: human Npr1 receptor antagonism | 76,000 tested, 1.6% active | P16066 | Potency, µM (titrated, usually from 46.3 µM), for inactives: at the top dose activity change, negative = inhibition, usual class: inhibitors | AID 1347048 | HEK293 hNpr1 GloSensor cGMP, ANP-stimulated luminescence; calls by dose curve; also: nearly all actives have a fitted effect of over 60% in size
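HEK293 cells stably expressing human Npr1 and cGMP GloSensor pGS-40F, loaded 2 h with 2% GloSensor reagent, given compound 30 min at room temperature. Luminescence read before and 20 min after 0.1 nM hNppA.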
3T3 cytotox: cytotoxic compounds in NIH 3T3 cells; NIH 3T3 viability, CellTiter-Glo ATP luminescence, 48-72 h; Potency, µM (highest dose often 96.7 µM), for the others: top-dose activity change, negative = cytotoxicity, usual class: inhibitors; 94,000 tested, 4.3% active; AID 1345082; also: nearly all actives have a fitted effect of over 55% in size
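NIH 3T3 cells at 400 cells/well received 23 nL of compound by pintool and were incubated 48 or 72 h at 37 °C. Viability was read as ATP-coupled CellTiter-Glo luminescence.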
GPT2 inhibitor: inhibitors of human GPT2 alanine aminotransferase; 100,000 tested, 0.25% active; Recombinant GPT2, coupled pyruvate oxidase/HRP Amplex Red fluorescence; Potency, µM (top dose mostly 57.7 µM), inactives show at the highest dose activity change, negative = inhibition, actives largely listed as inhibitors; also: nearly all actives have a fitted effect of over 60% in size
Target sequence (Q8TD30 whole entry, looked up): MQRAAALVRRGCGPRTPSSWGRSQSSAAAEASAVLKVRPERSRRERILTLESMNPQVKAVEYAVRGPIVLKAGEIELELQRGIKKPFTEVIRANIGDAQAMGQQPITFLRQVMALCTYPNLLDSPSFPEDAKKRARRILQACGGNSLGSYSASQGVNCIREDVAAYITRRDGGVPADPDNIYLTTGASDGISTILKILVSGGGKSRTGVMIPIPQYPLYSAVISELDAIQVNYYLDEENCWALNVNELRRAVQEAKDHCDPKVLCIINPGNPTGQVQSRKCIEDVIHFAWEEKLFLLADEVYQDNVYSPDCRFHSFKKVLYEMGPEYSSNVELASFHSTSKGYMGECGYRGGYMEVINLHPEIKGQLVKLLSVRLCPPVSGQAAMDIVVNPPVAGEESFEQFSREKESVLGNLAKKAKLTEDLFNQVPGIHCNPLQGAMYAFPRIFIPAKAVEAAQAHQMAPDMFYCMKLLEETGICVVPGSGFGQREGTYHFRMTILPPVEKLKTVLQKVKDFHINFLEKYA
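Fluorescence of coupled pyruvate oxidase/HRP/Amplex Red system (50uM Amplex, 30 min, dark) reports pyruvate formed by GPT2. Enzyme reaction: 10ng/uL GPT2, 2mM L-alanine, 250uM a-KG, 30 min room temperature, pH 7.5; 50uM AOA control.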
Active calls of the source: *; [ ] = another dose, or the depositor's remark. The list is not random: actives were taken first. Their share in the collection is about 10%. Unless noted, calls follow the shape of the dose curve; as a rule, active = well fitted curve in the direction sought with a large enough effect; inconclusive = small, poorly fitted or top-dose-only effect, or another doubt; inactive = no such curve, though single readings can be large; an effect the other way counts as inactive or inconclusive. % is scaled to controls: 0 for no effect and ±100 for the full control effect; potency is read from the fitted curve at half-maximal effect.

Results for Cc1cccc(-c2noc([C@@H]3Cc4nc[nH]c4CN3C(=O)c3ccc(F)cc3)n2)c1 ?
Luciferase inh: inactive; HEK cytotox: inconclusive; NPR1 antag: -8%[70.6 µM]; 3T3 cytotox: inconclusive; GPT2 inhibitor: inactive

How did COc1ccc(CN2CC3(CCN(C(=O)c4ccc(OC)c(F)c4)CC3)C2=O)cc1 do in these assays?
Luciferase inh: inactive; HEK cytotox: -23%; NPR1 antag: 1%; 3T3 cytotox: -25%; GPT2 inhibitor: -2%

How did O=c1cc(-c2ccncc2)oc2c(-c3cccc4[nH]ccc34)nccc12 do in these assays?
Luciferase inh: inactive; HEK cytotox: 25µM*; NPR1 antag: -2%[70.6 µM]; 3T3 cytotox: inconclusive; GPT2 inhibitor: 1%[88.5 µM]

What do the screens show for `COc1ccc(OC)c(-c2cnc3[nH]cc(CC(N)=O)c3c2)c1`?
Luciferase inh: inactive; HEK cytotox: -26%[172 µM]; NPR1 antag: inconclusive; 3T3 cytotox: inconclusive; GPT2 inhibitor: -8%[88.5 µM]

Results for CSc1ccc(-c2cccc(CN3CCC(N[S+](=O)([O-])c4ccccc4)CC3)c2)cc1 ?
HEK cytotox: 28µM*; 3T3 cytotox: 16µM*

How did Cc1ccc(-c2cc(N3CCCN(C(=O)Cc4ccccc4Cl)CC3)n[nH]2)cc1C do in these assays?
Luciferase inh: inconclusive; HEK cytotox: inconclusive; NPR1 antag: -3%; 3T3 cytotox: 40µM*; GPT2 inhibitor: inconclusive

How did COc1ccccc1-c1ccc2ncc(Nc3ccc4c(c3)OCO4)n2n1 do in these assays?
Luciferase inh: inactive; HEK cytotox: inconclusive; NPR1 antag: -4%[70.6 µM]; 3T3 cytotox: inconclusive; GPT2 inhibitor: inconclusive

How did COc1cccc(CC(=O)N2CCCN(C)c3ccccc32)c1 do in these assays?
Luciferase inh: inactive; HEK cytotox: inconclusive; NPR1 antag: -11%; 3T3 cytotox: -5%; GPT2 inhibitor: inactive

How did COc1ccc(CN2Cc3cc(NC(=O)c4ccc5c(c4)OCO5)ccc3OC(C)C2=O)cc1 (centres undefined) do in these assays?
Luciferase inh: inactive; HEK cytotox: 22µM*; NPR1 antag: -23%; 3T3 cytotox: inconclusive; GPT2 inhibitor: inactive

Results for CCCCCNC(=O)C1CCCN1Cc1cccc(-c2ccc(C)c(Cl)c2)c1 (centres undefined) ?
HEK cytotox: 45µM*; 3T3 cytotox: inconclusive

Results for O=C(NC1CCCN(c2cc(-c3ccc(F)cc3)[nH]n2)C1)c1cccc(F)c1 (centres undefined) ?
Luciferase inh: inactive; HEK cytotox: 32µM*; NPR1 antag: -9%; 3T3 cytotox: inconclusive; GPT2 inhibitor: -2%

What do the screens show for `O=C(NC1CCCN(CCn2nc3n(c2=O)CCCC3)C1)c1ccccc1` (centres undefined)?
HEK cytotox: inactive; 3T3 cytotox: -2%

What do the screens show for `COc1ccc(-c2n[nH]c3c2CC(=O)N(CC2CCOCC2)C3)cc1F`?
Luciferase inh: inactive; HEK cytotox: inconclusive; NPR1 antag: -1%[70.6 µM]; 3T3 cytotox: inconclusive; GPT2 inhibitor: -3%[88.5 µM]

How did CC(C)(C)c1ccnc(N[C@H]2CO[C@H]3[C@@H]2OC[C@@H]3NS(=O)(=O)c2cccs2)n1 do in these assays?
Luciferase inh: inconclusive; HEK cytotox: inconclusive; NPR1 antag: 10µM*; 3T3 cytotox: 79µM*; GPT2 inhibitor: -11%[88.5 µM]

What do the screens show for `CNC(=O)CCn1ncc2cc(OCc3ccccc3-c3c(C)noc3C)ccc21`?
Luciferase inh: inconclusive; HEK cytotox: inconclusive; NPR1 antag: -22%[70.6 µM]; 3T3 cytotox: inconclusive; GPT2 inhibitor: 0%[88.5 µM]

How did OCC1(CN2CCCC2)CCN(Cc2c(Cl)cccc2Cl)CC1 do in these assays?
Luciferase inh: inactive; HEK cytotox: inconclusive; NPR1 antag: 2%; 3T3 cytotox: inconclusive; GPT2 inhibitor: 2%

How did CC(=O)NC1(C)CCN(Cc2ccc(-c3ccccc3OCc3ccccc3)cc2)C1 (centres undefined) do in these assays?
Luciferase inh: inconclusive; HEK cytotox: 32µM*; NPR1 antag: -4%[70.6 µM]; 3T3 cytotox: 32µM*; GPT2 inhibitor: 4%[88.5 µM]

Assay outcomes deposited in PubChem by National Center for Advancing Translational Sciences (NCATS).
